Reference: PubChem BioAssay
Activity calls are given as the source filed them. The rule behind the calls is not given here.

molecular target: Pantothenate synthetase (Mycobacterium tuberculosis (strain ATCC 25618 / H37Rv)) (UniProt P9WIL5); experiment: Recombinant Mtb pantothenate synthetase (PanC) inhibitors, coupled enzyme, confirmatory (AID 375); settings: coupled enzyme assay; at 10 µM, hits give high values;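 note: 0% = full reaction with vehicle and 100% = no enzyme background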
Sequence (P9WIL5 whole entry, looked up): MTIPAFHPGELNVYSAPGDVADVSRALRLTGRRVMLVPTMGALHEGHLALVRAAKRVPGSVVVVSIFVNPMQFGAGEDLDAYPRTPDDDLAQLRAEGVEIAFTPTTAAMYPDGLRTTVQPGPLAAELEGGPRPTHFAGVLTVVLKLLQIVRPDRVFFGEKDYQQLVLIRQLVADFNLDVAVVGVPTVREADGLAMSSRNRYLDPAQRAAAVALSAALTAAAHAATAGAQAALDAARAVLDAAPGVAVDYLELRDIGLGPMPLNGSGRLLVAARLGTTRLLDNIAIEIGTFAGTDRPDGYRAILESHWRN

| Structure (SMILES) | inhibition |
| --- | --- |
| Cc1ccc(-c2nc3ncccc3o2)cc1NC(=O)c1ccco1 | 0% (inactive) |
| O=C1CCCC2=C1C(c1cccc(Br)c1)n1nc(-c3ccco3)nc1N2 (stereo not given) | 0% (inactive) |
| O=S1(=O)C=C(Sc2nnc(-c3ccccc3)o2)c2ccccc21 | 3% (inactive) |
| COc1ccc(-n2c(=O)[nH]cc(C(=O)Nc3ccc(NC(C)=O)cc3)c2=O)cc1 | 6% (inactive) |
| O=C(Nc1ccccn1)N1CCOCC1 | 4% (inactive) |
| COc1ccc(NC(=O)Cn2nnc(-c3ccccc3N)n2)cc1OC | 0% (inactive) |
| N#CCCN1CCN(S(=O)(=O)c2ccc(S(=O)(=O)NC3CCCCC3)cc2)CC1 | 0% (inactive) |
| Cc1nnc(NC(=O)CSc2cn(CCNC(=O)c3ccccc3)c3ccccc23)s1 | 0% (inactive) |
| Nc1nc2ccc(OC(F)(F)F)cc2s1 | 7% (inactive) |
| O=C(CN1CCOCC1)Nc1cccc(C(=O)Nc2cccc(C(F)(F)F)c2)c1 | 2% (inactive) |
| CCOc1cc(C(=O)Nc2c3c(nn2C(C)(C)C)CS(=O)C3)cc(OCC)c1OCC (stereo not given) | 4% (inactive) |
| CCCC(=O)Nc1ccccc1-c1nnn(CC(=O)Nc2ccc(OC)cc2)n1 | 0% (inactive) |
| O=C(CSc1nc(O)c(Cc2ccccc2)c(=O)[nH]1)Nc1ccccc1 | 0% (inactive) |
| CCOC(=O)Cn1nc(-c2ccc(C)cc2)ccc1=O | 0% (inactive) |
| c1cc2c(cc1Cn1cnnn1)OCO2 | 0% (inactive) |
| CCCS(=O)(=O)Nc1c(C(=O)O)[nH]c2ccccc12 | 0% (inactive) |
| CCOC(=O)CC(=O)CSc1[nH]c(=O)cc(C)c1C#N | 8% (inactive) |
| C=CCOc1nc(N(C)C)nc(N(C)C)n1 | 7% (inactive) |
| Cc1ccc(NC(=O)COS(=O)c2ccc(C)cc2)cc1 (stereo not given) | 0% (inactive) |
| CCCCn1c(CN(C)Cc2ccccc2)nc2c1c(=O)n(C)c(=O)n2C | 0% (inactive) |

| Structure (SMILES) | inhibition |
| --- | --- |
| Cc1cc(C)n(C(C)n2nc(C)cc2C)n1 | 6% (inactive) |
| COc1cccc(OC)c1C(=O)Nc1cccc(C(C)=O)c1 | 2% (inactive) |
| CC1CN(C(=O)CSc2ncnc3sccc23)CC(C)O1 (stereo not given) | 0% (inactive) |
| Cc1ccc(N(C(=O)C2CCC(=O)N2)C2(C(=O)NC3CCCCC3)CCCCC2)cc1 (stereo not given) | 2% (inactive) |
| COc1ccc2cc(C#N)c(NC(C)C)nc2c1 | 0% (inactive) |
| CS(=O)(=O)N(CC(=O)O)c1cccc(Cl)c1 | 3% (inactive) |
| CC1=C(C(=O)OCc2ccccc2)C(c2ccc(C)o2)C2=C(CCCC2=O)N1 (stereo not given) | 4% (inactive) |
| CCCCCC1CC(CC#CCN2CCOCC2)C(=O)O1 (stereo not given) | 7% (inactive) |
| Cc1nnc(NC(=O)CSc2nc3c(c(=O)n2C)SC(C)C3)s1 (stereo not given) | 5% (inactive) |
| Fc1cc(F)c(F)c(SCCc2ccncc2)c1F | 0% (inactive) |
| CC1(C)CC(=O)C(C=Nc2ccncc2)=C(O)C1 | 0% (inactive) |
| CN(CC(=O)O)S(=O)(=O)c1cc(Cl)ccc1Cl | 1% (inactive) |
| Cc1cccc(C(=O)N2CCC(n3nnc4cc(F)ccc43)CC2)c1 | 0% (inactive) |
| CCOC(=O)/C(C#N)=C1\Nc2ccccc2N=C1N(CC(C)C)CC(C)C | 6% (inactive) |
| CCOC(=O)c1sc(=NC(=O)c2ccc(OC)c(OC)c2)n(C)c1C | 2% (inactive) |
| CCOC(=O)C1CN(S(=O)(=O)c2ccc(C)cc2)CCN1S(=O)(=O)c1ccc(C)cc1 (stereo not given) | 0% (inactive) |
| CC1(C)Cc2noc(N)c2C(C)(C)N1OC(=O)c1cccs1 | 0% (inactive) |
| CCC[C@@H]1C[C@@H](C(=O)N[C@H]([C@@H](C)O)[C@H]2O[C@H](SC)[C@H](O)[C@@H](O)C2O)N(C)C1 (stereo not given in full) | 0% (inactive) |
| Cc1cccc(C)c1OCc1nnc2c3cnn(C)c3ncn12 | 0% (inactive) |
| Cc1ccc2[nH]c3c(N4CCOCC4)ncnc3c2c1 | 0% (inactive) |
